Results published in PubChem BioAssay.
Active and inactive are the calls of the source.

Columns and labels:
[1] = molecular target: Albumin (Bos taurus) (UniProt P02769); assay: compounds binding labelled BSA control protein – biochemical, small-molecule microarray, Alexa647 label, 635/667 nm fluorescence, artefact control for SMM control protein annotation, profiling panel (AID 1118); conditions: BSA-A647 binding, fluorescence 635 nm, higher = more signal;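 note: score merges 667 nm emission intensity and signal-to-noise per printed compound spot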
Albumin (Bos taurus), sequence (P02769 whole entry, looked up): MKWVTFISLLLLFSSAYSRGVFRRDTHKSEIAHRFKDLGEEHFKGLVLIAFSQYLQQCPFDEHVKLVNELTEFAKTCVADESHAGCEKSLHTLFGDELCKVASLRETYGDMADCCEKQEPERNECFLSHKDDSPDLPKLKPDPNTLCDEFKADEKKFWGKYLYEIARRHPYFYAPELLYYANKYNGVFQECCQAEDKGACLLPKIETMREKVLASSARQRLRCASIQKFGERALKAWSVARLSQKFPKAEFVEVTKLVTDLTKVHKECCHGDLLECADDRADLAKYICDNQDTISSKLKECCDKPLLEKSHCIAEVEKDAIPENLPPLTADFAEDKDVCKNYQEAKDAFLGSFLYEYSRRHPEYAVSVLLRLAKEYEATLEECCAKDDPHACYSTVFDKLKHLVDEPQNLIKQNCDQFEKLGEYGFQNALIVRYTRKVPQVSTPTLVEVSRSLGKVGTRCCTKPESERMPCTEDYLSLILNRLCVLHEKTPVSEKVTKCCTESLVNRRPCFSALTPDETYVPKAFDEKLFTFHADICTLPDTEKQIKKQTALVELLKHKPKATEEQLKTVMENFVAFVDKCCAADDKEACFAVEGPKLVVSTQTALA

[2] = probe aXIP binding to arrayed compounds – biochemical, NeuroSMM set, 635/667 nm fluorescence, primary screen (AID 1119); conditions: small-molecule microarray, higher = more signal, called active from +8 up or from −8 down;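 note: probe is the protein aXip251-270 applied at 1 µg/mL to compound-printed slides; binding of probe to printed compounds measured as 667 nm fluorescence plus signal to noise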
[3] = probe aNOTCH3 binding on compound microarray – biochemical, small-molecule microarray, 635/667 nm fluorescence, primary screen (AID 1120); conditions: higher = more signal;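 note: probe is a biotin-tagged antibody raised against NOTCH3 rather than NOTCH3 protein; score merges spot fluorescence near 667 nm with spot signal to noise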
[4] = probe aNOTCH2 binding on compound microarray – biochemical, small-molecule microarray, 635/667 nm fluorescence, primary screen (AID 1121); conditions: higher = more signal;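 note: score merges feature fluorescence read at 667 nm with its signal to noise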
[5] = molecular target: Carbonic anhydrase 2 (Homo sapiens) (UniProt P00918); assay: compounds binding carbonic anhydrase 2 – biochemical, small-molecule microarray, Alexa647-labelled CAII, profiling panel (AID 1122); conditions: CAII-A647 binding fluorescence, higher = more signal
[6] = COS7 lysate on small-molecule microarray, probe aHis, 635 nm (AID 1123); conditions: COS7 cell lysate, fluorescence, higher = more signal;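 note: z-score combines 667nm fluorescence intensity with signal-to-noise per printed compound spot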
[7] = probe aLAP1 signal on lysate-treated microarray – cell lysate, small-molecule microarray, COS7 lysate, primary screen (AID 1124); conditions: probe aLAP1, fluorescence, higher = more signal;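 note: lysate comes from COS7 cells expressing LAP1 and is applied at 0.3 µg/mL; score merges spot fluorescence near 667 nm with signal-to-noise over triplicate slides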
[8] = system: Sam68 (KHDRBS1); assay: compounds binding KHDRBS1 protein – biochemical, small-molecule microarray, 635 nm fluorescence, primary screen (AID 1125); conditions: higher = more signal;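 note: score merges 667 nm channel intensity with signal to noise over triplicate slides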
[9] = system: Chordin-like protein 2 (CHRDL2); assay: compounds binding chordin-like 2 – biochemical, small-molecule microarray, 635 nm fluorescence, primary screen (AID 1126); conditions: fluorescence 635 nm, higher = more signal;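 note: printed compound slides probed with Chrdl2 protein at 4 µg/mL for 1 h at 4 C; score merges 667 nm emission intensity with signal to noise over three replicate slides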
[10] = molecular target: Concanavalin-A (Canavalia ensiformis) (UniProt P02866); assay: compounds binding concanavalin A lectin – biochemical, small-molecule microarray, Alexa647 label, 635 nm, artefact control for SMM control protein annotation, primary screen (AID 1127); conditions: ConA-A647 binding fluorescence, higher = more signal;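 note: z combines 667 nm emission intensity with signal-to-noise across three replicate slides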
Concanavalin-A (Canavalia ensiformis), sequence (P02866 whole entry, looked up): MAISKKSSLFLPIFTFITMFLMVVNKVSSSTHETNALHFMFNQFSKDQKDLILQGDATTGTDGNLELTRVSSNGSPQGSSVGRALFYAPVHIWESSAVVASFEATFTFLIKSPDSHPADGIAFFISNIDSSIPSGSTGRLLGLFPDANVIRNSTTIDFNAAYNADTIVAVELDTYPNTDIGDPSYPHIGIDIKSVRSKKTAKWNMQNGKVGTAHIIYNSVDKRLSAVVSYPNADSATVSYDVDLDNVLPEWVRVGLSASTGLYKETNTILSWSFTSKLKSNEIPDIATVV

[11] = compounds binding Alexa647 anti-His antibody – biochemical, small-molecule microarray, 635 nm fluorescence, artefact control for SMM control protein annotation, primary screen (AID 1128); conditions: higher = more signal;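 note: score merges feature fluorescence with signal-to-noise for each printed compound spot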
[12] = system: Human papillomavirus type 1a E7 protein (residues 1-88); assay: HPV1a E7 small-molecule binders, primary screen, biochemical, small-molecule microarray, residues 1-88, 635 nm (AID 1129); conditions: small-molecule microarray binding, fluorescence 635 nm; higher = more signal
[13] = molecular target: Focal adhesion kinase 1 (Homo sapiens) (UniProt Q05397); assay: PTK2 protein binding on printed compound slides – biochemical, small-molecule microarray, 635/667 nm fluorescence, BSA, DTT, primary screen (AID 1130); conditions: 635 nm fluorescence, higher = more signal;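 note: composite of spot emission at 667 nm and signal to noise over triplicate slides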
Focal adhesion kinase 1 (Homo sapiens), sequence (Q05397 whole entry, looked up): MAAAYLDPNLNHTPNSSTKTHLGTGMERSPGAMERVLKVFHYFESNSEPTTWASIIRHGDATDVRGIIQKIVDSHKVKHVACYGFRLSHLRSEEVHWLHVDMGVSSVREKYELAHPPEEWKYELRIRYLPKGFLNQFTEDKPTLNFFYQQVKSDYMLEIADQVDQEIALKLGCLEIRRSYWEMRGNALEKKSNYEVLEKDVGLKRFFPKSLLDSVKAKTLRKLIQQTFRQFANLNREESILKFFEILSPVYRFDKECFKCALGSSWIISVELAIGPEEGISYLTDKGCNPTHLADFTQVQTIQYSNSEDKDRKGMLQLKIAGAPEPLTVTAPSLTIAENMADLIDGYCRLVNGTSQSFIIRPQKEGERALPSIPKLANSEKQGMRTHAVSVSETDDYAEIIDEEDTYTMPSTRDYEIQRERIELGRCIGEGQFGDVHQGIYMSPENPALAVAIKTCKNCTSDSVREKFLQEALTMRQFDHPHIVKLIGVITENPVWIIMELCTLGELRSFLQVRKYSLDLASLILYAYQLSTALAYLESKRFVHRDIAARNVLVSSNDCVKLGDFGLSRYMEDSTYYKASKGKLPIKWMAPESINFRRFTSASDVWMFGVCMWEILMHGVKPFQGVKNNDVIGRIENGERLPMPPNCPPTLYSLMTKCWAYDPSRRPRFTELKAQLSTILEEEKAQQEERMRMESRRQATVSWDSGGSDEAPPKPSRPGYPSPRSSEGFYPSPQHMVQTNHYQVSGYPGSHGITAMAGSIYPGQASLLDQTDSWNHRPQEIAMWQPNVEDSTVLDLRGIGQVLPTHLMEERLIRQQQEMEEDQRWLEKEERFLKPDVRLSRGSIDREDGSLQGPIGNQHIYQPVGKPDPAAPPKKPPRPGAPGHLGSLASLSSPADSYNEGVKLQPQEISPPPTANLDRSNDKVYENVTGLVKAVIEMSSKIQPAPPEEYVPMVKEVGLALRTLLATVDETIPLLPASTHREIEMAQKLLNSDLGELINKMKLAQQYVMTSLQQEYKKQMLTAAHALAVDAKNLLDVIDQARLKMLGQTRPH

[14] = system: Fibrinogen (Alexa647-labelled); assay: Alexa647-fibrinogen binding to printed small molecules – biochemical, small-molecule microarray, 635/667 nm fluorescence, artefact control for SMM control-protein annotation, profiling panel (AID 1131); conditions: fibrinogen-A647 binding fluorescence, higher = more signal;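 note: z-score merges 667 nm fluorescence with per-spot signal-to-noise over triplicate slides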
[15] = molecular target: Follistatin (Homo sapiens) (UniProt P19883); assay: FST protein binding to printed compounds – biochemical, small-molecule microarray, 635/667 nm fluorescence, primary screen (AID 1132); conditions: 635 nm fluorescence, higher = more signal
Follistatin (Homo sapiens), sequence (P19883 whole entry, looked up): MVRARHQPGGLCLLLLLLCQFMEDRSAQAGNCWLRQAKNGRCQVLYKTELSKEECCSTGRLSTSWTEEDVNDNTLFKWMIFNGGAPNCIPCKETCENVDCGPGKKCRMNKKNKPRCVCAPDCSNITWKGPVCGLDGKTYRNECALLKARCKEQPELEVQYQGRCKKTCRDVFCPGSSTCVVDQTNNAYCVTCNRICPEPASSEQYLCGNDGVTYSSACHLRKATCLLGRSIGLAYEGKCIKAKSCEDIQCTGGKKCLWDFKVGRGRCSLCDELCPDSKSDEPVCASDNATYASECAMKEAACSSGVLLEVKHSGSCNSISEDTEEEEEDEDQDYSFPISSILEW

[16] = molecular target: Fibroblast growth factor 2 (Homo sapiens) (UniProt P09038); assay: basic fibroblast growth factor binding to printed compounds – biochemical, small-molecule microarray, 635/667 nm fluorescence, primary screen (AID 1133); conditions: FGF2, fluorescence 635/667, higher = more signal
Fibroblast growth factor 2 (Homo sapiens), sequence (P09038 whole entry, looked up): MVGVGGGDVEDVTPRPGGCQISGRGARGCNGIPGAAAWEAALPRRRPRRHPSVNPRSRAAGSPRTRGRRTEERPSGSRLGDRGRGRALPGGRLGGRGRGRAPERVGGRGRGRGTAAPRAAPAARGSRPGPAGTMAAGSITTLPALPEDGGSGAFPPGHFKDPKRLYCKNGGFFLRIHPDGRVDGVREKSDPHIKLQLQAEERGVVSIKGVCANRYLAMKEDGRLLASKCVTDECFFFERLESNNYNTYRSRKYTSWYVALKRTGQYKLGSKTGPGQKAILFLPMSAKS

[17] = JC-1 mitochondrial potential readout, lung cancer cells – cell-based, A549, JC-1 fluorescence, basal, 24 h, 100 nL, profiling panel (AID 1138); conditions: higher = more signal;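 note: A549 lung adenocarcinoma cells under basal conditions with no added stimulus; test concentration not given here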
[18] = system: Lefty1; assay: Lefty1 protein binding to printed compounds – biochemical, small-molecule microarray, 635/667 nm fluorescence, primary screen (AID 1139); conditions: fluorescence 635/667, higher = more signal
[19] = system: wheat germ agglutinin (Triticum aestivum), Alexa647-labelled; assay: Alexa647-WGA lectin binding to printed small molecules – biochemical, small-molecule microarray, 635/667 nm fluorescence, artefact control for SMM control-protein annotation, profiling panel (AID 1140); conditions: WGA-A647 binding, 635 nm fluorescence, higher = more signal;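 note: score merges 667 nm feature emission with signal to noise over triplicate slides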
[20] = molecular target: Luciferin 4-monooxygenase (Photinus pyralis) (UniProt P08659); assay: inhibition of purified Photinus pyralis luciferase – biochemical, luminescence, purified enzyme, 2006 set, primary screen (AID 1141); conditions: purified firefly luciferase, SteadyGlo luminescence, 30 min; higher = more signal, called active from +8 up or from −8 down;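 note: cell-free assay with purified firefly luciferase at 100 ng per well in PBS; test concentration not given here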
Luciferin 4-monooxygenase (Photinus pyralis), sequence (P08659 whole entry, looked up): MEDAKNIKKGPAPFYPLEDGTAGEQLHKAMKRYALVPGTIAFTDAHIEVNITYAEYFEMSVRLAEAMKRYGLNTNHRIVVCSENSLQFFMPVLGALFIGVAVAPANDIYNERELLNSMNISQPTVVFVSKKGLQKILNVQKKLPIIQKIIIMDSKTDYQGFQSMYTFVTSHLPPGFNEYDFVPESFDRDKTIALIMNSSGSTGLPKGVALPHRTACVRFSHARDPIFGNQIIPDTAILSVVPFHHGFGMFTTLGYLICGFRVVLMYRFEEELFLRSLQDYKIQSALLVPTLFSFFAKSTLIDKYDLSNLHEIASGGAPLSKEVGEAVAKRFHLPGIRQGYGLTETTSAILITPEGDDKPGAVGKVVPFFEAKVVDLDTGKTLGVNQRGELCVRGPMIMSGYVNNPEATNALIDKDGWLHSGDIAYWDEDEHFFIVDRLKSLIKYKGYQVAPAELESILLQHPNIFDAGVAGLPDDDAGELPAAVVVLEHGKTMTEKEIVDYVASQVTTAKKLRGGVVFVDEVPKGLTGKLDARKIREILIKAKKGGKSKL

Compound	composite z-score [1]	composite Z-score [2]	composite z-score [3]	composite z-score [4]	composite z-score [5]	composite z-score [6]	composite z-score [7]	composite z-score [8]	composite z-score [9]	composite z-score [10]	composite z-score [11]	composite z-score [12]	composite z-score [13]	composite z-score [14]	composite z-score [15]	composite z-score [16]	z-score [17]	composite z-score [18]	composite z-score [19]	z-score [20]
COCCOC(=O)N1C(=O)[C@@]2(c3cc(C#CCC(C(=O)OC)C(=O)OC)ccc31)[C@H](C(N)=O)[C@H]1C(=O)O[C@H](c3ccccc3)[C@H](c3ccccc3)N1[C@@H]2c1ccc(OCCO)cc1	0.483	-0.0102 (inactive)	0.0271	-0.0984	0.565	1.87	0.307	1.29	0.519	1.07	1.37	1.22	0.985	0.923	1.25	1.1	-1.07	0.596	0.762	-0.409 (inactive)
C=CCC(OC(C)=O)[C@@H]1[C@@H](N(Cc2ccc(-c3cccc(C(F)(F)F)c3)o2)C(=O)Cc2ccc(F)cc2)c2cc(OCCCO)ccc2N1C(=O)c1ccc2ccccc2c1 (stereo not given in full)	-0.229	-0.0127 (inactive)	-0.0813	-0.117	-0.351	0.0261	-0.211	-0.749	-0.0715	-1.35	-0.118	-0.783	-0.192	-1.67	0.426	-0.451	0.637	0.479	-0.486	0.354 (inactive)
N#Cc1ccc(C(O)C2C=CC3C(=O)NC(=O)C3N2Nc2ccccn2)cc1 (stereo not given)	0.95	-0.483 (inactive)	0.0297	-0.0907	0.854	0.767	0.711	-0.106	0.31	0.468	0.782	0.615	-0.205	0.861	0.286	-0.126	1.36	-0.157	0.144	-1.25 (inactive)
COc1ccc(CCNC(=O)[C@@H]2c3ccccc3C(=O)N(CC34CC5CC(CC(C5)C3)C4)[C@H]2c2ccc(CO)cc2)cc1	0.764	-0.422 (inactive)	0.0206	-0.132	0.539	1.7	-0.0344	1.22	0.23	1.11	1.3	1.15	0.548	0.61	1.07	1.47	0.125	0.867	0.965	1.36 (inactive)
COC(=O)Cn1c(C(=O)N(C)C)cc2c1C[C@H]1CN(C(=O)c3ccccc3)[C@@](Cc3ccc(OC)cc3)(C(=O)OC)[C@@H]21	0.938	-0.945 (inactive)	0.332	-0.037	0.845	3.28	-0.0169	1.08	-0.108	0.812	0.817	0.845	0.263	0.605	0.371	-0.159	0.834	-0.351	0.86	0.923 (inactive)
COc1ccc([Si](C)(C)[C@H]2[C@H](CC(=O)N3Cc4ccccc4C[C@H]3CO)O[C@@]3(C(=O)N(Cc4cccc(N5C(=O)c6cccc7cccc5c67)c4)c4ccccc43)[C@@H]2C)cc1	-0.0311	0.285 (inactive)	-0.332	-0.114	0.295	1.32	0.271	1.15	1.33	0.872	0.577	1.16	0.463	-0.0297	1.18	1.59	1.03	1.53	0.108	-1.53 (inactive)
C=C(CCCC)C(=O)CC[C@H](OC(C)=O)c1ccccc1OCCO	0.326	0.7 (inactive)	0.156	-0.0242	0.113	0.0794	0.277	0.368	0.544	-0.0099	0.0808	-0.167	-0.176	-0.107	1.16	0.105	-0.012	1.36	0.737	-0.722 (inactive)
CC(C)CNC(=O)[C@@H]1c2ccccc2C(=O)N(C2Cc3ccccc3C2)[C@H]1c1ccc(CO)cc1	-0.191	-0.577 (inactive)	-0.219	-0.0984	0.687	0.284	1.45	0.547	-0.0902	0.378	0.245	0.516	-0.587	0.182	0.348	0.579	3.56	-0.499	-0.19	-0.843 (inactive)
CC(C)CNC(=O)[C@@H]1c2ccccc2C(=O)N(Cc2ccccc2)[C@H]1c1ccc(CO)cc1	-0.159	-0.318 (inactive)	-0.394	-0.122	0.83	1.63	1.35	0.293	-1.1	-0.102	1.85	0.601	0.0313	-0.66	-0.0977	0.605	0.0606	-1.7	-0.481	0.0723 (inactive)
CN1C(=O)C2C(C1=O)C1C=C(c3ccc(CO)cc3)C2C(c2cccs2)N1C (stereo not given)	0.935	0.891 (inactive)	-0.0044	-0.146	0.76	0.784	1.08	0.47	-0.125	1.18	0.495	0.157	0.0955	0.783	-0.0613	-0.25	-0.0324	-0.295	0.742	-0.836 (inactive)
